Assay results taken from PubChem BioAssay (EPA / NIEHS).
Inconclusive results are not listed. Activity calls are given as the source filed them. How the source made its calls: active means hit-call score of the fitted dose curve at least 0.9, where 1 is the maximum; inconclusive means response in the unintended direction; inactive means score below 0.9.

What follows are compounds tested on sulfotransferase (SULT2A), SULT2A1 (gene 6822) (assay: CLD_SULT2A_48hr: CellzDirect (CLD) Gene Expression Assay for sulfotransferase (SULT2A) at 48 hours (AID 2283710);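 further: hits raise SULT2A1 transcript above the 0.2% DMSO vehicle baseline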).
Description: CLD_48hr is a cell-based, multiplexed-readout assay that uses hepatocyte, a human liver primary cell, with measurements taken at 48 hours after chemical dosing in a 96-well plate.CLD_SULT2A_48hr is one of 16 assay component(s) measured or calculated from the CLD_48hr assay. It is designed to make measurements of mRNA induction, a form of inducible reporter, as detected with chemiluminescence signals by Quantitative Nuclease Protection Assay (qNPA) technology.Data from the assay component CLD_SULT2A_48hr was analyzed at the endpoint, CLD_SULT2A_48hr, in the positive analysis fitting direction relative to DMSO as the negative control and baseline of activity. Using a type of inducible reporter, gain-of-signal activity can be used to understand changes in the reporter gene as they relate to the gene SULT2A1. Furthermore, this assay endpoint can be referred to as a primary readout. To generalize the intended target to other relatable targets, this assay endpoint is annotated to the transferase intended target family, where subfamily is sulfotransferase.
Human hepatocyte cultures were treated daily for two consecutive days with fresh dosing solutions containing appropriate concentrations of the 320 ToxCast chemicals (chemical identities were blinded to CellzDirect and other ToxCast collaborators), vehicle control (0.2% DMSO), and positive control inducers as summarized in Table 1. Due to the large number of treatment groups and chemicals examined, the ToxCast chemicals were divided into two groups (spanning two independent cultures of hepatocytes from separate donor preparations (Hu778: ToxCast plates 1 and 2; Hu776: ToxCast plates 3 and 4). Each preparation of human hepatocyte cultures was treated with respective vehicle control, medium only control, set of six positive controls/reference chemicals for the five hepatic receptor pathways, and a subset of eight of the ToxCast chemicals (indoxacarb, pyrithiobac-sodium, norflurazon, cyhalofop-butyl, methomyl, thiram, acetochlor, and propiconazole). These replicate data, coupled with internal replicates designed within the blinded ToxCast chemical library, provided additional data to evaluate interindividual differences between hepatocyte preparations and their potential impact on chemical profiles.Cell morphology and integrity were evaluated using phase-contrast microscopy as an indicator of hepatocyte cell health (Tyson & Green, 1987). Cultures for each treatment group (i.e., media, vehicle [0.2% DMSO], positive control inducers [multiple concentrations], and the ToxCast chemicals [multiple concentrations]) were observed and cell morphology was assessed relative to vehicle control cultures at each harvest time point (0, 6, 24, or 48 h). […] Images were evaluated at the conclusion of the study to assess changes in cell integrity and account for the effects of chemical exposure on uncharacteristic changes in concentration-dependent gene expression profiles. The results from these determinations of apparent cytotoxicity were annotated (yes/no) alongside the corresponding qNPA data for reference.At the conclusion of each treatment period, hepatocyte cultures (96-well) were washed with 1 volume of HBSS, lysed by addition of 25 ul ArrayPlate lysis buffer (HTG, Tucson, AZ), and 70 ul/well of Denaturation Oil, denatured by incubation at 95C for 10 min, and frozen at approximately -70C until analysis by nuclease protection assay (qNPA) (Roberts et al., 2007). For qNPA analysis, cell lysates were thawed at 50C for approximately 30 min, qNPA probes were added, and samples were incubated at 95C for 10 min to begin the detection process by denaturing the target RNA, dissociating the duplexes and secondary structure hybridization. At the conclusion of the hybridization period, S1 nuclease reagent was added to each sample to digest all nonprotected nucleotides at 50C for 60-90 min. […]

Row | Compound | AC50 | outcome
1 | O=C(Nc1ccccc1)Nc1cnns1 | 6.28 µM (active) | –
2 | COP(=S)(OC)Oc1ccc([N+](=O)[O-])cc1 | – | inactive
3 | C#CCN1C(=O)COc2cc(F)c(N3C(=O)C4=C(CCCC4)C3=O)cc21 | 3.49 µM (active) | –
4 | CCCN(CCC)c1c([N+](=O)[O-])cc(C(F)(F)F)cc1[N+](=O)[O-] | – | inactive
5 | COc1cc(OC)nc(NC(=O)NS(=O)(=O)c2cc(NC=O)ccc2C(=O)N(C)C)n1 | – | inactive
6 | CC1(c2ccc(Oc3ccccc3)cc2)OC(=O)N(Nc2ccccc2)C1=O (stereo not drawn) | 1.89 µM (active) | –
7 | CNC(=O)/C=C(\C)OP(=O)(OC)OC | – | inactive
8 | Cc1cc(C)nc(NC(=O)NS(=O)(=O)c2ccccc2C(=O)OC2COC2)n1 | – | inactive
9 | COC(=O)c1ccccc1S(=O)(=O)NC(=O)N(C)c1nc(C)nc(OC)n1 | – | inactive
10 | CC(C)(C)C(O)C(Oc1ccc(Cl)cc1)n1cncn1 (stereo not drawn) | 7.18 µM (active) | –
11 | Oc1cc(Cl)ccc1Oc1ccc(Cl)cc1Cl | – | inactive
12 | CC(C)(C)C(O)/C(=C\c1ccc(Cl)cc1Cl)n1cncn1 (stereo not drawn) | – | inactive
13 | CCN(CC)C(=O)SCc1ccc(Cl)cc1 | – | inactive
14 | CC(C)N(C(=O)COc1nnc(C(F)(F)F)s1)c1ccc(F)cc1 | – | inactive
15 | CCC(C)Nc1c([N+](=O)[O-])cc(C(C)(C)C)cc1[N+](=O)[O-] (stereo not drawn) | 1.14 µM (active) | –
16 | O=[N+]([O-])c1c(Cl)c(Cl)c(Cl)c(Cl)c1Cl | – | inactive
17 | N#Cc1c(Cl)c(Cl)c(Cl)c(C#N)c1Cl | – | inactive
18 | CN1CSC(=S)N(C)C1 | – | inactive
19 | COP(=O)(OC)OC=C(Cl)Cl | – | inactive

Row | Compound | AC50 | outcome
20 | CCC(C)(C)C(=O)OC1=C(c2ccc(Cl)cc2Cl)C(=O)OC12CCCCC2 | – | inactive
21 | O=S1OCC2C(CO1)C1(Cl)C(Cl)=C(Cl)C2(Cl)C1(Cl)Cl (stereo not drawn) | – | inactive
22 | Clc1ccccc1-c1nnc(-c2ccccc2Cl)nn1 | – | inactive
23 | Cc1[nH]c(=O)n(C(C)(C)C)c(=O)c1Cl | – | inactive
24 | CCS(=O)(=O)c1cccnc1S(=O)(=O)NC(=O)Nc1nc(OC)cc(OC)n1 | – | inactive
25 | O=C(O)CCCOc1ccc(Cl)cc1Cl | – | inactive
26 | C[C@H]1[C@H](c2ccc(Cl)cc2)SC(=O)N1C(=O)NC1CCCCC1 | – | inactive
27 | O=C(NC(=O)c1c(F)cccc1F)Nc1ccc(OC(F)(F)C(F)OC(F)(F)F)c(Cl)c1 (stereo not drawn) | – | inactive
28 | CC1(C)C(C=C(Cl)Cl)C1C(=O)OC(C#N)c1ccc(F)c(Oc2ccccc2)c1 (stereo not drawn) | – | inactive
29 | O=[N+]([O-])/N=C1\NCCN1Cc1ccc(Cl)nc1 | – | inactive
30 | CNC(=O)Oc1ccccc1OC(C)C | – | inactive
31 | Oc1ccc(Cl)cc1Cc1ccccc1 | – | inactive
32 | CCc1ccc(C(=O)NN(C(=O)c2cc(C)cc(C)c2)C(C)(C)C)cc1 | – | inactive
33 | COC(=O)c1ccccc1S(=O)(=O)NC(=O)Nc1nc(C)nc(OC)n1 | – | inactive
34 | CCOC1Oc2ccc(OS(C)(=O)=O)cc2C1(C)C (stereo not drawn) | – | inactive
35 | O=S(=O)(O)C(F)(F)C(F)(F)C(F)(F)C(F)(F)C(F)(F)C(F)(F)C(F)(F)C(F)(F)F | – | inactive
36 | O=C(O)C(F)(F)C(F)(F)C(F)(F)C(F)(F)C(F)(F)C(F)(F)C(F)(F)F | – | inactive
37 | CCC(C)(NC(=O)c1cc(Cl)c(C)c(Cl)c1)C(=O)CCl (stereo not drawn) | – | inactive
38 | COc1nn(CSP(=S)(OC)OC)c(=O)s1 | – | inactive
